# From the supplement of paper PMC7765376
# Where a name gives a salt, the structure may show the parent alone. Over roughly 1,500 compounds, “Excess HSA synergy score (sum over dose matrix of excess over highest single agent)” has its median near 43; the lowest 2% begin near -900. What follows is part of a selection rich in the lowest values, with near analogues and random picks from the rest.
# System: PEO-1
# Test: Excess HSA synergy score (sum over dose matrix of excess over highest single agent) (score (summed % response)); higher = less synergy / more antagonism (negative = synergy)
# Details: 72 h, read-out: viability/apoptosis luminescence (CellTiter-Glo or Caspase3-Glo / not stated per table)
# [1] = matrix design: 6x6, 5-fold dilutions (primary screen)
# [2] = matrix design: 10x10, 9-step dilutions (confirmatory)
SMILES,Excess HSA synergy score [1],Excess HSA synergy score [2]
O=C(/C=C/c1cccc(S(=O)(=O)Nc2ccccc2)c1)NO [Belinostat] + CC[C@H](NC(=O)[C@H](C)NC)C(=O)N1C[C@@H](O)C[C@H]1Cc1c(-c2[nH]c3cc(F)ccc3c2C[C@@H]2C[C@H](O)CN2C(=O)[C@H](CC)NC(=O)[C@H](C)NC)[nH]c2cc(F)ccc12 [Birinapant],-26.7,
CCCCCN(CCC12CC3CC(CC(C3)C1)C2)C(=O)NCCCc1ccncc1 + CC[C@H](NC(=O)[C@H](C)NC)C(=O)N1C[C@@H](O)C[C@H]1Cc1c(-c2[nH]c3cc(F)ccc3c2C[C@@H]2C[C@H](O)CN2C(=O)[C@H](CC)NC(=O)[C@H](C)NC)[nH]c2cc(F)ccc12 [Birinapant],297,
O=C(/C=C/c1cccnc1)NCCCCC1CCN(C(=O)c2ccccc2)CC1 [Daporinad] + CC[C@H](NC(=O)[C@H](C)NC)C(=O)N1C[C@@H](O)C[C@H]1Cc1c(-c2[nH]c3cc(F)ccc3c2C[C@@H]2C[C@H](O)CN2C(=O)[C@H](CC)NC(=O)[C@H](C)NC)[nH]c2cc(F)ccc12 [Birinapant],312,
O=C(N[C@@H](c1ccccc1)[C@@H]1CCCCN1)c1cccc(C(F)(F)F)c1Cl + CC[C@H](NC(=O)[C@H](C)NC)C(=O)N1C[C@@H](O)C[C@H]1Cc1c(-c2[nH]c3cc(F)ccc3c2C[C@@H]2C[C@H](O)CN2C(=O)[C@H](CC)NC(=O)[C@H](C)NC)[nH]c2cc(F)ccc12 [Birinapant],61.9,
Cc1ccc(NC(=O)c2ccc(CN3CCN(C)CC3)cc2)cc1Nc1nccc(-c2cccnc2)n1 [Imatinib] + CC[C@H](NC(=O)[C@H](C)NC)C(=O)N1C[C@@H](O)C[C@H]1Cc1c(-c2[nH]c3cc(F)ccc3c2C[C@@H]2C[C@H](O)CN2C(=O)[C@H](CC)NC(=O)[C@H](C)NC)[nH]c2cc(F)ccc12 [Birinapant],-103,
C/C=C/C[C@@H](C)C(=O)[C@H]1C(=O)N[C@@H](C(C)C)C(=O)N(C)CC(=O)N(C)[C@@H](CC(C)C)C(=O)N[C@@H](C(C)C)C(=O)N(C)[C@@H](CC(C)C)C(=O)N[C@@H](C)C(=O)N[C@H](C)C(=O)N(C)[C@@H](CC(C)C)C(=O)N(C)[C@@H](CC(C)C)C(=O)N(C)[C@@H](C(C)C)C(=O)N1C [Valspodar] + CC[C@H](NC(=O)[C@H](C)NC)C(=O)N1C[C@@H](O)C[C@H]1Cc1c(-c2[nH]c3cc(F)ccc3c2C[C@@H]2C[C@H](O)CN2C(=O)[C@H](CC)NC(=O)[C@H](C)NC)[nH]c2cc(F)ccc12 [Birinapant],173,
O=C(/C=C/c1ccc(CN(CCO)CCc2c[nH]c3ccccc23)cc1)NO [Dacinostat] + CC[C@H](NC(=O)[C@H](C)NC)C(=O)N1C[C@@H](O)C[C@H]1Cc1c(-c2[nH]c3cc(F)ccc3c2C[C@@H]2C[C@H](O)CN2C(=O)[C@H](CC)NC(=O)[C@H](C)NC)[nH]c2cc(F)ccc12 [Birinapant],-67.4,
COc1ccc(-c2cc3c(C)nc(N)nc3n([C@H]3CC[C@H](OCCO)CC3)c2=O)cn1 + CC[C@H](NC(=O)[C@H](C)NC)C(=O)N1C[C@@H](O)C[C@H]1Cc1c(-c2[nH]c3cc(F)ccc3c2C[C@@H]2C[C@H](O)CN2C(=O)[C@H](CC)NC(=O)[C@H](C)NC)[nH]c2cc(F)ccc12 [Birinapant],-32.5,
O=C(C1CC1)N1CC[C@@H](Cn2c(-c3ccc(-c4ccc5occc5c4)cc3)nc3cnccc32)C1 + CC[C@H](NC(=O)[C@H](C)NC)C(=O)N1C[C@@H](O)C[C@H]1Cc1c(-c2[nH]c3cc(F)ccc3c2C[C@@H]2C[C@H](O)CN2C(=O)[C@H](CC)NC(=O)[C@H](C)NC)[nH]c2cc(F)ccc12 [Birinapant],117,
Cn1cc(/C=C/C(=O)c2cccc(F)c2)cc1/C=C/C(=O)NO + CC[C@H](NC(=O)[C@H](C)NC)C(=O)N1C[C@@H](O)C[C@H]1Cc1c(-c2[nH]c3cc(F)ccc3c2C[C@@H]2C[C@H](O)CN2C(=O)[C@H](CC)NC(=O)[C@H](C)NC)[nH]c2cc(F)ccc12 [Birinapant],132,
CO/N=C(\C(=O)N[C@@H]1C(=O)N2C(C(=O)O)=C(Cn3ccc(=N)n3CCO)CS[C@H]12)c1csc(N)n1 [Cefoselis sulfate] + CC[C@H](NC(=O)[C@H](C)NC)C(=O)N1C[C@@H](O)C[C@H]1Cc1c(-c2[nH]c3cc(F)ccc3c2C[C@@H]2C[C@H](O)CN2C(=O)[C@H](CC)NC(=O)[C@H](C)NC)[nH]c2cc(F)ccc12 [Birinapant],200,
CCCCCCCCc1ccc(CCC(N)(CO)CO)cc1 [Fingolimod hydrochloride] + CC[C@H](NC(=O)[C@H](C)NC)C(=O)N1C[C@@H](O)C[C@H]1Cc1c(-c2[nH]c3cc(F)ccc3c2C[C@@H]2C[C@H](O)CN2C(=O)[C@H](CC)NC(=O)[C@H](C)NC)[nH]c2cc(F)ccc12 [Birinapant],-38.3,
Nc1ccccc1NC(=O)c1ccc(CNC(=O)OCc2cccnc2)cc1 [Entinostat] + CC[C@H](NC(=O)[C@H](C)NC)C(=O)N1C[C@@H](O)C[C@H]1Cc1c(-c2[nH]c3cc(F)ccc3c2C[C@@H]2C[C@H](O)CN2C(=O)[C@H](CC)NC(=O)[C@H](C)NC)[nH]c2cc(F)ccc12 [Birinapant],-296,
CC[C@@]1(O)C(=O)OCc2c1cc1n(c2=O)Cc2cc3c(CN(C)C)c(O)ccc3nc2-1 [Topotecan hydrochloride] + CC[C@H](NC(=O)[C@H](C)NC)C(=O)N1C[C@@H](O)C[C@H]1Cc1c(-c2[nH]c3cc(F)ccc3c2C[C@@H]2C[C@H](O)CN2C(=O)[C@H](CC)NC(=O)[C@H](C)NC)[nH]c2cc(F)ccc12 [Birinapant],-166,-963
CC(C)N(CC[C@H](c1ccccc1)c1cc(CO)ccc1O)C(C)C + CC[C@H](NC(=O)[C@H](C)NC)C(=O)N1C[C@@H](O)C[C@H]1Cc1c(-c2[nH]c3cc(F)ccc3c2C[C@@H]2C[C@H](O)CN2C(=O)[C@H](CC)NC(=O)[C@H](C)NC)[nH]c2cc(F)ccc12 [Birinapant],309,
Cc1[nH]c2ccccc2c1CCNCc1ccc(/C=C/C(=O)NO)cc1 [Panobinostat] + CC[C@H](NC(=O)[C@H](C)NC)C(=O)N1C[C@@H](O)C[C@H]1Cc1c(-c2[nH]c3cc(F)ccc3c2C[C@@H]2C[C@H](O)CN2C(=O)[C@H](CC)NC(=O)[C@H](C)NC)[nH]c2cc(F)ccc12 [Birinapant],-159,-1360
CC(/C=C1\SC(=S)N(CC(=O)O)C1=O)=C\c1ccccc1 [Epalrestat] + CC[C@H](NC(=O)[C@H](C)NC)C(=O)N1C[C@@H](O)C[C@H]1Cc1c(-c2[nH]c3cc(F)ccc3c2C[C@@H]2C[C@H](O)CN2C(=O)[C@H](CC)NC(=O)[C@H](C)NC)[nH]c2cc(F)ccc12 [Birinapant],114,
Nc1ccccc1NC(=O)c1ccc(CNc2nccc(-c3cccnc3)n2)cc1 [Mocetinostat] + CC[C@H](NC(=O)[C@H](C)NC)C(=O)N1C[C@@H](O)C[C@H]1Cc1c(-c2[nH]c3cc(F)ccc3c2C[C@@H]2C[C@H](O)CN2C(=O)[C@H](CC)NC(=O)[C@H](C)NC)[nH]c2cc(F)ccc12 [Birinapant],-263,-1360
N#CC(=Cc1ccc(O)c(O)c1)C(=O)NCc1ccccc1 [Tyrphostin B42] + CC[C@H](NC(=O)[C@H](C)NC)C(=O)N1C[C@@H](O)C[C@H]1Cc1c(-c2[nH]c3cc(F)ccc3c2C[C@@H]2C[C@H](O)CN2C(=O)[C@H](CC)NC(=O)[C@H](C)NC)[nH]c2cc(F)ccc12 [Birinapant],83.7,
O=C(c1ccc(F)c(F)c1Nc1ccc(I)cc1F)N1CC(O)([C@@H]2CCCCN2)C1 [Cobimetinib] + CC[C@H](NC(=O)[C@H](C)NC)C(=O)N1C[C@@H](O)C[C@H]1Cc1c(-c2[nH]c3cc(F)ccc3c2C[C@@H]2C[C@H](O)CN2C(=O)[C@H](CC)NC(=O)[C@H](C)NC)[nH]c2cc(F)ccc12 [Birinapant],148,
CCc1c2c(nc3ccc(O)cc13)-c1cc3c(c(=O)n1C2)COC(=O)[C@]3(O)CC + CC[C@H](NC(=O)[C@H](C)NC)C(=O)N1C[C@@H](O)C[C@H]1Cc1c(-c2[nH]c3cc(F)ccc3c2C[C@@H]2C[C@H](O)CN2C(=O)[C@H](CC)NC(=O)[C@H](C)NC)[nH]c2cc(F)ccc12 [Birinapant],0.514,
CC[C@@]1(O)C(=O)OCc2c1cc1n(c2=O)Cc2cc3cc(O)ccc3nc2-1 [10-hydroxycamptothecin] + CC[C@H](NC(=O)[C@H](C)NC)C(=O)N1C[C@@H](O)C[C@H]1Cc1c(-c2[nH]c3cc(F)ccc3c2C[C@@H]2C[C@H](O)CN2C(=O)[C@H](CC)NC(=O)[C@H](C)NC)[nH]c2cc(F)ccc12 [Birinapant],-38.5,
CC[C@]12C=CCN3CC[C@@]4(c5cc([C@@]6(C(=O)OC)C[C@@H]7C[C@@H](C(C)(F)F)CN(Cc8c6[nH]c6ccccc86)C7)c(OC)cc5N(C)[C@H]4[C@@](O)(C(=O)OC)[C@@H]1OC(C)=O)[C@@H]32 [Vinflunine] + CC[C@H](NC(=O)[C@H](C)NC)C(=O)N1C[C@@H](O)C[C@H]1Cc1c(-c2[nH]c3cc(F)ccc3c2C[C@@H]2C[C@H](O)CN2C(=O)[C@H](CC)NC(=O)[C@H](C)NC)[nH]c2cc(F)ccc12 [Birinapant],-106,-752
